RE007 growth inh: less growth of the S. pombe RE007 Vpr strain; S. pombe RE007 Vpr strain, BacTiter-Glo ATP luminescence, 24 h; Potency, µM (top dose mostly 92.2 µM), for the others: at the highest dose activity change, negative = less growth, most hits filed as inhibitors; 360,000 tested, 0.21% active; AID 651644; active means well fitted falling curve with a large enough effect; inconclusive means small, poorly fitted or top-dose-only effect; inactive means no such curve, though single readings can be large or run the other way; further: potency means the concentration at half of the fitted maximal effect; on the % scale 0 is the no-effect control and ±100 the full control effect; nearly all actives have a fitted effect of over 50% in size
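Fission yeast strain RE007, carrying one chromosomally integrated HIV-1 vpr copy, was seeded at OD 0.01 in PMG+AL medium with 23 nL pinned compound. After 24 h at 30 °C and 99% humidity, viability was read by BacTiter-Glo luminescence.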
CHX counter: counter-screen hit for Shiga toxin inhibitors, cycloheximide. cell reporter, cycloheximide protein synthesis inhibition counterscreen. max response, %. 300,000 tested, 12% active. AID 2314; in the data active means max response mostly above about 13%, no sharp cut-off; inactive means mostly below about 14%; further: read at 38.3 µM for the half of the compounds with a filed dose; 0% is about no effect
Giardia FBPA inh: blocks Giardia fructose-bisphosphate aldolase activity | Potency, µM (titrated, usually from 59.6 µM), inactives show at the top dose activity, negative = inhibition, hits mostly inhibitors | 290,000 tested, 0.71% active | A8B2U2 | purified Giardia FBPA; further: potency means the concentration at half of the fitted maximal effect; on the % scale 0 is the no-effect control and ±100 the full control effect; nearly all actives have a fitted effect of over 55% in size
Target sequence (A8B2U2 whole entry, looked up): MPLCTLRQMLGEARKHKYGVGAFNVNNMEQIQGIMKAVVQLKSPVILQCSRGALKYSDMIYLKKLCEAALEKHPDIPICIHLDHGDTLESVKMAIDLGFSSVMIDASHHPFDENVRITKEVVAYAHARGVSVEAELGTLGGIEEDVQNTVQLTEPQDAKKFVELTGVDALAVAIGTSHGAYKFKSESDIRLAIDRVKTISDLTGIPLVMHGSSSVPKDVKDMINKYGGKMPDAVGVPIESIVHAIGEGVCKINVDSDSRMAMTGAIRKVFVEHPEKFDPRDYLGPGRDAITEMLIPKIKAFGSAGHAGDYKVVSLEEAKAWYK
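Giardia FBPA (40 nM reagent) was preincubated 10 min at RT with compound (up to 57.5 uM final), then substrate plus GAPDH/TPI/NAD/arsenate coupling system with diaphorase/resazurin was added; resorufin fluorescence (525/598 nm) was read after 20 min.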
Shiga inhibitor: inhibitors of Shiga toxin in Vero cells. Vero cells, Shiga toxin protein synthesis inhibition reporter. inhibition, % at 38.7 µM. 290,000 tested, 9.2% active. AID 2315; in the data active means inhibition mostly above about 28%, no sharp cut-off; inactive means mostly below about 43%; further: 0% is about no effect
TbPYK inhibitor: T. brucei pyruvate kinase inhibition | Q57TT1 | TbPYK enzyme, Kinase-Glo Plus ATP luminescence, 45 min | Potency, µM (series often up to 76.8 µM), for the others: at the highest dose activity, negative = inhibition, hits mostly inhibitors | 410,000 tested, 0.12% active | AID 624173; further: potency means the concentration at half of the fitted maximal effect; on the % scale 0 is the no-effect control and ±100 the full control effect; nearly all actives have a fitted effect of over 50% in size
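Glycolytic pyruvate kinase of T. brucei was incubated with substrate, test compound and 130 uM ADP for 45 minutes at room temperature. Luminescent Kinase-Glo Plus signal was measured after 10 minutes.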
LmPK inh: inhibitors of Leishmania mexicana pyruvate kinase; AID 1721; Q27686; 290,000 tested, 0.37% active; purified LmPK, Kinase-Glo ATP luminescence, 1 h; Potency, µM (titrated, usually from 57.5 µM), inactives show top-dose activity change, negative = inhibition, hits mostly inhibitors; further: potency means the concentration at half of the fitted maximal effect; on the % scale 0 is the no-effect control and ±100 the full control effect
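Pyruvate kinase activity monitored as ATP production (luciferase luminescence). Conditions: 0.1 nM enzyme, 0.5 mM PEP, 0.1 mM ADP, 1 h, RT; normalized against uninhibited and no-enzyme wells.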
An asterisk follows results filed as active; ? = inconclusive; nt = no result shown; [ ] = dose if it differs, or a comment. The full list was thinned out, with hits kept by preference. Unless noted, the call rests on the fitted dose curve; in most records, active means well fitted curve in the direction sought with a large enough effect; inconclusive means small, poorly fitted or top-dose-only effect, or another doubt; inactive means no such curve, though single readings can be large; an effect the other way counts as inactive or inconclusive.

SMILES | RE007 growth inh | CHX counter | Giardia FBPA inh | Shiga inhibitor | TbPYK inhibitor | LmPK inh
COc1ccc(N=c2oc3c(OC)cccc3cc2C(=O)NCc2ccco2)cc1OC | -6.5% | 10.8 | -11.0% | 27.7 | 3.7% | -1.4%
COc1cc(-c2nc(Cc3ccccc3Cl)no2)cc(OC)c1OC | 4.0% | -4.5 | -0.9% | -3.0 | -12.0% | 1.8%
CC(=O)c1ccc(N2CCN(C(=O)CCS(=O)(=O)c3ccc4c(c3)NC(=O)CS4)CC2)cc1 | -0.6% | 43.6* | nt | 54.8* | 2.8% | -6.7%
O=C(NCCc1ccccc1)c1noc2c1CCCCC2 | ? | 34.9* | 0.2% | 95.8* | 0.3% | -0.4%
N/C(=N\c1nc2ccccc2o1)NC(=O)c1ccccc1Br | 4.8% | 32.7* | 1.5% | 80.5* | -7.8% | -3.0%
COc1ccccc1OCc1ccc(C(=O)N(C)c2ccccc2)o1 | -9.7% | 7.4 | 11.4% | 3.0 | 4.8% | -4.9%
Oc1c(C=Nc2cccc3cccnc23)sc2ccccc12 | nt | 31.1 | 5.1% | 81.5 | nt | ?
Cc1cccc(OCCn2c(NC(=O)c3ccco3)nc3ccccc32)c1 | ? | 26.3* | 22.0% | 89.2* | -19.3% | 7.2%
C#CCOCCOCCOCCNc1nc(N2CCN(C(=O)[C@H](CCC(=O)O)n3cc(C(N)Cc4ccc(O)cc4)nn3)CC2)nc(N2CCN(C(=O)[C@H](CCCCN)n3cc(C(N)[C@H](C)CC)nn3)CC2)n1 (stereo partly specified) | nt | 3.4 | -8.6% | -7.8 | nt | -5.1%
COc1ccc(-n2c(=O)c(C)nc3cnc(N4CCNCC4)nc32)cc1 | nt | nt | -12.4% | nt | 12.7% | nt
N#Cc1c(-c2ccccc2)cc2nc3ccccc3n2c1N | -14.7% | 23.7* | 4.0% | 0.5 | -2.0% | -2.3%
CC1CCc2c(sc3ncn(Cc4ccc(C(=O)O)cc4)c(=O)c23)C1 (stereo unspecified) | -13.0% | 0.4 | 29.8% | 15.6 | 0.7% | 2.6%
CCC(=O)NC(=S)Nc1ccc2oc(-c3ccc(OC)cc3)nc2c1 | -0.4% | 15.4 | 8.3% | 24.2 | 0.1% | -0.6%
CCc1ccccc1Nc1nc(N)nc(COC(=O)CCC(=O)c2ccc(F)cc2)n1 | 2.5% | nt | nt | nt | -0.8% | nt
CCn1nnc2sc3c(c2c1=O)CCC(C)C3 (stereo unspecified) | -11.9% | 38.0* | 5.0% | 24.8 | 0.4% | 2.9%
COc1ccc(-c2csc(-c3ccc(C(=O)O)cc3)n2)cc1 | -0.2% | 27.0* | -0.5% | 60.5* | 8.8% | -8.6%
COC(=O)c1cc(-c2cccc(OC)c2)on1 | ? | -1.4 | 1.0% | 8.7 | 2.2% | -2.9%
c1ccc(-c2noc(C3CCC3)n2)nc1 | -13.6% | 27.6* | -0.3% | 50.4* | -25.7% | -1.4%
O=C(c1noc2c1CCCCC2)N1CCN(c2cccc(Cl)c2)CC1 | nt | nt | nt | nt | -3.8% | nt
COc1cccc2cc(C(=O)NCc3ccccn3)c(=O)oc12 | 22.2% | 23.0* | -0.6% | 37.6 | 3.0% | -1.1%
COc1cccc(NC(=O)c2oc3ccccc3c2NC(=O)c2ccc3c(c2)OCO3)c1 | 1.9% | 3.2 | -2.4% | 13.4 | 2.4% | -10.2%
COc1ccc(NC(=O)CCCn2c(=O)c3sccc3n(Cc3ccccc3)c2=O)cc1 | 22.3% | 25.7* | 14.0% | 8.7 | 0.0% | 5.8%
O=C(Nc1ccc(F)cc1)Nc1nnc(-c2ccco2)s1 | 9.1% | 52.6* | -1.0% | 112.0* | 3.6% | -4.6%
COC(=O)COc1cccc(NC(=O)c2cccc(C)c2)c1 | -10.6% | 16.8* | 0.9% | 20.1 | -7.1% | -0.9%
CCN(CC)C(=O)C(=O)Nc1ccc(OCc2ccccc2)cc1 | 4.4% | 13.8* | 0.5% | 22.7 | -2.3% | -4.0%
SMILES | RE007 growth inh | CHX counter | Giardia FBPA inh | Shiga inhibitor | TbPYK inhibitor | LmPK inh
COc1ccc(OCCOCCOc2ccc(C)cc2[N+](=O)[O-])cc1 | nt | -1.6 | -6.7% | 23.4 | -2.6% | 0.1%
O=C(CCN1C(=O)c2ccccc2C1=O)Nc1ccc(-c2nc3ccccc3s2)cc1 | 7.6% | 33.2* | 1.9% | 110.4* | -27.8% | -1.3%
COc1ccc(Cl)cc1C=CC=Nc1ccccc1O | -29.9% | nt | nt | nt | -3.8% | nt
O=C(Nc1ccccc1F)Nc1ccc([N+](=O)[O-])cc1Cl | -10.5% | 9.8* | -3.6% | 29.0* | -3.2% | -3.6%
CCN1C(=O)[C@H]2[C@@H](c3ccc(-c4ccc(C(C)=O)cc4)cc3)N3CCC[C@@]3(C(=O)OC)[C@H]2C1=O | 3.2% | nt | nt | nt | -3.8% | nt
CN(Cc1ccco1)c1ncncc1-c1ccc2c(c1)OCO2 | nt | nt | -3.3% | nt | nt | nt
